Experimental data: the supplement of paper PMC11732987, “Enantioselective OTUD7B fragment discovery through chemoproteomics screening and high-throughput optimisation” (Communications Chemistry, 2025)

Assays:
Assay in all cases: log2 ratio of Biotin-Ahx-Ub-VS probe labelling (fragment/DMSO); higher = less target engagement (more negative = stronger competition), active = hit call of the paper (q ≤ 0.05, log2 ratio ≤ -1)
Settings in all cases: compound concentration: 200 uM; treatment time: 3 h
USP34 = USP34 (UniProt Q70CQ2)
In short: (§1)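 Average log2 ratios of fragment over vehicle were obtained by unpaired t-test from global-median-normalised Spectronaut label-free quantities. Proteins with ≥2 unique peptides were included. HEK293T lysate (495 µg per sample) was treated in triplicate with fragment at 200 µM or vehicle for 3 h, then with Biotin-Ahx-Ub-VS at 0.5 µM final for 1 h, and labelled DUBs were NeutrAvidin-enriched and run by diaPASEF LC-MS/MS.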

USP36 = biological target: T1, USP36 (UniProt Q9P275)
T1 sequence (whole entry): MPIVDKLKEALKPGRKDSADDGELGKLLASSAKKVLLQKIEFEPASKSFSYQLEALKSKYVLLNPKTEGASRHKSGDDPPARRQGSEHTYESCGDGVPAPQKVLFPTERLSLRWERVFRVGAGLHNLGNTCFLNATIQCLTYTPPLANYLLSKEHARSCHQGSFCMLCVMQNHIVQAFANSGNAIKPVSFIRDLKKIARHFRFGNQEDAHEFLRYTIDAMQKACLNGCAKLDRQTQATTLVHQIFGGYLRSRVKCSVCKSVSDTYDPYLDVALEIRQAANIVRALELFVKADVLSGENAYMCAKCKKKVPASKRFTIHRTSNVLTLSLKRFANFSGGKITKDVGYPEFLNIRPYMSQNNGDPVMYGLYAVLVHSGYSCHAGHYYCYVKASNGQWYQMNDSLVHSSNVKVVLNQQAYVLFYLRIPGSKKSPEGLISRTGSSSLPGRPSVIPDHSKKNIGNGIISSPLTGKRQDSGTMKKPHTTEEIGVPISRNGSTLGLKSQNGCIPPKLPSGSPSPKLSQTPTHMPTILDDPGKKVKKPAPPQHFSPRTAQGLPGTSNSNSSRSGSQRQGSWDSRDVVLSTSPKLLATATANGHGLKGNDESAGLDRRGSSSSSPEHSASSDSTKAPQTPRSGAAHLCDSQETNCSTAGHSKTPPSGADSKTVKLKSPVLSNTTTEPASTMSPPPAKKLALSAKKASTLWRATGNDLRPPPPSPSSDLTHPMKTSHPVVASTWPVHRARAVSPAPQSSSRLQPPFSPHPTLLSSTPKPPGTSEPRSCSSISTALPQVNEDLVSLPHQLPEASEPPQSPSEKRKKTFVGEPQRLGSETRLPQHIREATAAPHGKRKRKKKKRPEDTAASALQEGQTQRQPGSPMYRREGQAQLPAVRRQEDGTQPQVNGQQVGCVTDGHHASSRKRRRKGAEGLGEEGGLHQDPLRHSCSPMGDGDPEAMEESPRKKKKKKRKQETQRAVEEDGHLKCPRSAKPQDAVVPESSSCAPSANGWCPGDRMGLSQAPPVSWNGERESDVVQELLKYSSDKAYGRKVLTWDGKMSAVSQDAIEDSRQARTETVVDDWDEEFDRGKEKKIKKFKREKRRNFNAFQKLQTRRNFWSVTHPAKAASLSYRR
In short: as §1

USP38 = biological target: T2, USP38 (UniProt Q8NB14)
T2 sequence (whole entry): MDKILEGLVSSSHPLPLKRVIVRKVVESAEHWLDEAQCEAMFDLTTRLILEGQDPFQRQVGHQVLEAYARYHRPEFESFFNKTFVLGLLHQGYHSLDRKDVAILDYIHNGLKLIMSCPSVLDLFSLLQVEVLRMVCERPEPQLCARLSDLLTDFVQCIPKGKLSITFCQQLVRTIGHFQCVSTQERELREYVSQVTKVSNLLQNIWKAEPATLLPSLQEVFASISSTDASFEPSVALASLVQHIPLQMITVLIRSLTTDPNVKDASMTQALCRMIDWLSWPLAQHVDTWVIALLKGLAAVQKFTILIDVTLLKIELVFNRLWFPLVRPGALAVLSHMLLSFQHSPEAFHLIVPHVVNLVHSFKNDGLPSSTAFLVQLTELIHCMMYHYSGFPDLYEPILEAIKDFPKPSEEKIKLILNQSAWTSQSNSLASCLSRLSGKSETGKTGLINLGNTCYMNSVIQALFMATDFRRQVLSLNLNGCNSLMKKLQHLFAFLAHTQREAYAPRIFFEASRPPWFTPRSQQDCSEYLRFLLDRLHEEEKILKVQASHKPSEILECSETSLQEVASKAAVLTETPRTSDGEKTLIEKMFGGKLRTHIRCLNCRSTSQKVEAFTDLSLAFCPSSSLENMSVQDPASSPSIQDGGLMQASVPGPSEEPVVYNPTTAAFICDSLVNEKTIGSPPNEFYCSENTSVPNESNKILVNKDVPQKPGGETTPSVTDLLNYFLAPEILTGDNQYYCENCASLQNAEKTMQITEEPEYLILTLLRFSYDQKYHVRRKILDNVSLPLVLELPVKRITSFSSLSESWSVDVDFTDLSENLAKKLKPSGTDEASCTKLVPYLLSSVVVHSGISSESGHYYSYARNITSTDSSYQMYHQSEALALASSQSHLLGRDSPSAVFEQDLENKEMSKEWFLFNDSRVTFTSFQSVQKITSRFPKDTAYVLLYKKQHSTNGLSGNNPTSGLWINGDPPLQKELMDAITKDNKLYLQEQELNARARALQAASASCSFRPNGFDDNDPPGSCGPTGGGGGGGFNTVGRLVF
In short: as §1

USP39 = biological target: T3, USP39 (UniProt Q53GS9)
T3 sequence (whole entry): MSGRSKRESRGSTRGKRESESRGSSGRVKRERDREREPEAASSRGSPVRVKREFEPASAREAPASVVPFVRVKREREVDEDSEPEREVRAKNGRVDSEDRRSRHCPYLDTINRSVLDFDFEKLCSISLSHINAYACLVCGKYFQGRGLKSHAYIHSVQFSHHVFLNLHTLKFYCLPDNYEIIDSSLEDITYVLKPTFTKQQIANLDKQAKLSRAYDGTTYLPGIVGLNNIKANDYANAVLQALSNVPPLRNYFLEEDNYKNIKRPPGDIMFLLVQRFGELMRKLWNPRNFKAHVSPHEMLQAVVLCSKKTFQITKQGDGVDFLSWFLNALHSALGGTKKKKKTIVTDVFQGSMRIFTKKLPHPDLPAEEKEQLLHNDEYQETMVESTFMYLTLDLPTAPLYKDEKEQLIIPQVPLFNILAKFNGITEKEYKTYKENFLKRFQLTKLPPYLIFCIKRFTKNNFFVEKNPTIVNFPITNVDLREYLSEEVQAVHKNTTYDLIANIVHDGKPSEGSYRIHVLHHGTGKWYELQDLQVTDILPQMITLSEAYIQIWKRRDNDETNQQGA
In short: as §1

USP4 = biological target: T4, USP4 (UniProt Q13107)
T4 sequence (whole entry): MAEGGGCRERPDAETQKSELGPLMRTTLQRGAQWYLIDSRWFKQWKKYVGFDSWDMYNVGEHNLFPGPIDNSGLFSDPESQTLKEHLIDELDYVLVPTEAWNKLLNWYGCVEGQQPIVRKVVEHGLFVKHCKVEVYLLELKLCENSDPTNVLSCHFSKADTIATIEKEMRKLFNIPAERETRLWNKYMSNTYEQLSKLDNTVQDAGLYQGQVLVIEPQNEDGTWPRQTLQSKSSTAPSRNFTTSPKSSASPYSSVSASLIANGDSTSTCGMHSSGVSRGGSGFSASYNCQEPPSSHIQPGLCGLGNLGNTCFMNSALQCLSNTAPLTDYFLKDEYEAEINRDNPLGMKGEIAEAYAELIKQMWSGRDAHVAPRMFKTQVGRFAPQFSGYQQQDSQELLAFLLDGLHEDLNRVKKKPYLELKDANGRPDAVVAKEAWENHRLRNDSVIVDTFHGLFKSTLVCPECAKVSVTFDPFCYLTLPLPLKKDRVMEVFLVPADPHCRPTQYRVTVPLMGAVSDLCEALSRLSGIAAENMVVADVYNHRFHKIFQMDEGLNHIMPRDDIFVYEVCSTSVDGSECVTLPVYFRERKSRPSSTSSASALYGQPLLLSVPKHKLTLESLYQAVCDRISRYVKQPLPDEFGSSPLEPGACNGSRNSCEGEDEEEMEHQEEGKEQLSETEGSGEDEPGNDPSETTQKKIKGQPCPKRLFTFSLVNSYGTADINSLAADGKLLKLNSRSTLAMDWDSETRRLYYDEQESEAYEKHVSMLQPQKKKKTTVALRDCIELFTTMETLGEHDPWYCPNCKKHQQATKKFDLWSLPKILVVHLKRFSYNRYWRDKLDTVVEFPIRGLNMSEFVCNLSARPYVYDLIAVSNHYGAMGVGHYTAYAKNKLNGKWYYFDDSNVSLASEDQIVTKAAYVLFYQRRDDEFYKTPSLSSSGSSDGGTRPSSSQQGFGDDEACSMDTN
In short: as §1

Measured: log2 ratio of Biotin-Ahx-Ub-VS probe labelling

Chain of USP34 (Q70CQ2 whole entry, the tested form may be a part): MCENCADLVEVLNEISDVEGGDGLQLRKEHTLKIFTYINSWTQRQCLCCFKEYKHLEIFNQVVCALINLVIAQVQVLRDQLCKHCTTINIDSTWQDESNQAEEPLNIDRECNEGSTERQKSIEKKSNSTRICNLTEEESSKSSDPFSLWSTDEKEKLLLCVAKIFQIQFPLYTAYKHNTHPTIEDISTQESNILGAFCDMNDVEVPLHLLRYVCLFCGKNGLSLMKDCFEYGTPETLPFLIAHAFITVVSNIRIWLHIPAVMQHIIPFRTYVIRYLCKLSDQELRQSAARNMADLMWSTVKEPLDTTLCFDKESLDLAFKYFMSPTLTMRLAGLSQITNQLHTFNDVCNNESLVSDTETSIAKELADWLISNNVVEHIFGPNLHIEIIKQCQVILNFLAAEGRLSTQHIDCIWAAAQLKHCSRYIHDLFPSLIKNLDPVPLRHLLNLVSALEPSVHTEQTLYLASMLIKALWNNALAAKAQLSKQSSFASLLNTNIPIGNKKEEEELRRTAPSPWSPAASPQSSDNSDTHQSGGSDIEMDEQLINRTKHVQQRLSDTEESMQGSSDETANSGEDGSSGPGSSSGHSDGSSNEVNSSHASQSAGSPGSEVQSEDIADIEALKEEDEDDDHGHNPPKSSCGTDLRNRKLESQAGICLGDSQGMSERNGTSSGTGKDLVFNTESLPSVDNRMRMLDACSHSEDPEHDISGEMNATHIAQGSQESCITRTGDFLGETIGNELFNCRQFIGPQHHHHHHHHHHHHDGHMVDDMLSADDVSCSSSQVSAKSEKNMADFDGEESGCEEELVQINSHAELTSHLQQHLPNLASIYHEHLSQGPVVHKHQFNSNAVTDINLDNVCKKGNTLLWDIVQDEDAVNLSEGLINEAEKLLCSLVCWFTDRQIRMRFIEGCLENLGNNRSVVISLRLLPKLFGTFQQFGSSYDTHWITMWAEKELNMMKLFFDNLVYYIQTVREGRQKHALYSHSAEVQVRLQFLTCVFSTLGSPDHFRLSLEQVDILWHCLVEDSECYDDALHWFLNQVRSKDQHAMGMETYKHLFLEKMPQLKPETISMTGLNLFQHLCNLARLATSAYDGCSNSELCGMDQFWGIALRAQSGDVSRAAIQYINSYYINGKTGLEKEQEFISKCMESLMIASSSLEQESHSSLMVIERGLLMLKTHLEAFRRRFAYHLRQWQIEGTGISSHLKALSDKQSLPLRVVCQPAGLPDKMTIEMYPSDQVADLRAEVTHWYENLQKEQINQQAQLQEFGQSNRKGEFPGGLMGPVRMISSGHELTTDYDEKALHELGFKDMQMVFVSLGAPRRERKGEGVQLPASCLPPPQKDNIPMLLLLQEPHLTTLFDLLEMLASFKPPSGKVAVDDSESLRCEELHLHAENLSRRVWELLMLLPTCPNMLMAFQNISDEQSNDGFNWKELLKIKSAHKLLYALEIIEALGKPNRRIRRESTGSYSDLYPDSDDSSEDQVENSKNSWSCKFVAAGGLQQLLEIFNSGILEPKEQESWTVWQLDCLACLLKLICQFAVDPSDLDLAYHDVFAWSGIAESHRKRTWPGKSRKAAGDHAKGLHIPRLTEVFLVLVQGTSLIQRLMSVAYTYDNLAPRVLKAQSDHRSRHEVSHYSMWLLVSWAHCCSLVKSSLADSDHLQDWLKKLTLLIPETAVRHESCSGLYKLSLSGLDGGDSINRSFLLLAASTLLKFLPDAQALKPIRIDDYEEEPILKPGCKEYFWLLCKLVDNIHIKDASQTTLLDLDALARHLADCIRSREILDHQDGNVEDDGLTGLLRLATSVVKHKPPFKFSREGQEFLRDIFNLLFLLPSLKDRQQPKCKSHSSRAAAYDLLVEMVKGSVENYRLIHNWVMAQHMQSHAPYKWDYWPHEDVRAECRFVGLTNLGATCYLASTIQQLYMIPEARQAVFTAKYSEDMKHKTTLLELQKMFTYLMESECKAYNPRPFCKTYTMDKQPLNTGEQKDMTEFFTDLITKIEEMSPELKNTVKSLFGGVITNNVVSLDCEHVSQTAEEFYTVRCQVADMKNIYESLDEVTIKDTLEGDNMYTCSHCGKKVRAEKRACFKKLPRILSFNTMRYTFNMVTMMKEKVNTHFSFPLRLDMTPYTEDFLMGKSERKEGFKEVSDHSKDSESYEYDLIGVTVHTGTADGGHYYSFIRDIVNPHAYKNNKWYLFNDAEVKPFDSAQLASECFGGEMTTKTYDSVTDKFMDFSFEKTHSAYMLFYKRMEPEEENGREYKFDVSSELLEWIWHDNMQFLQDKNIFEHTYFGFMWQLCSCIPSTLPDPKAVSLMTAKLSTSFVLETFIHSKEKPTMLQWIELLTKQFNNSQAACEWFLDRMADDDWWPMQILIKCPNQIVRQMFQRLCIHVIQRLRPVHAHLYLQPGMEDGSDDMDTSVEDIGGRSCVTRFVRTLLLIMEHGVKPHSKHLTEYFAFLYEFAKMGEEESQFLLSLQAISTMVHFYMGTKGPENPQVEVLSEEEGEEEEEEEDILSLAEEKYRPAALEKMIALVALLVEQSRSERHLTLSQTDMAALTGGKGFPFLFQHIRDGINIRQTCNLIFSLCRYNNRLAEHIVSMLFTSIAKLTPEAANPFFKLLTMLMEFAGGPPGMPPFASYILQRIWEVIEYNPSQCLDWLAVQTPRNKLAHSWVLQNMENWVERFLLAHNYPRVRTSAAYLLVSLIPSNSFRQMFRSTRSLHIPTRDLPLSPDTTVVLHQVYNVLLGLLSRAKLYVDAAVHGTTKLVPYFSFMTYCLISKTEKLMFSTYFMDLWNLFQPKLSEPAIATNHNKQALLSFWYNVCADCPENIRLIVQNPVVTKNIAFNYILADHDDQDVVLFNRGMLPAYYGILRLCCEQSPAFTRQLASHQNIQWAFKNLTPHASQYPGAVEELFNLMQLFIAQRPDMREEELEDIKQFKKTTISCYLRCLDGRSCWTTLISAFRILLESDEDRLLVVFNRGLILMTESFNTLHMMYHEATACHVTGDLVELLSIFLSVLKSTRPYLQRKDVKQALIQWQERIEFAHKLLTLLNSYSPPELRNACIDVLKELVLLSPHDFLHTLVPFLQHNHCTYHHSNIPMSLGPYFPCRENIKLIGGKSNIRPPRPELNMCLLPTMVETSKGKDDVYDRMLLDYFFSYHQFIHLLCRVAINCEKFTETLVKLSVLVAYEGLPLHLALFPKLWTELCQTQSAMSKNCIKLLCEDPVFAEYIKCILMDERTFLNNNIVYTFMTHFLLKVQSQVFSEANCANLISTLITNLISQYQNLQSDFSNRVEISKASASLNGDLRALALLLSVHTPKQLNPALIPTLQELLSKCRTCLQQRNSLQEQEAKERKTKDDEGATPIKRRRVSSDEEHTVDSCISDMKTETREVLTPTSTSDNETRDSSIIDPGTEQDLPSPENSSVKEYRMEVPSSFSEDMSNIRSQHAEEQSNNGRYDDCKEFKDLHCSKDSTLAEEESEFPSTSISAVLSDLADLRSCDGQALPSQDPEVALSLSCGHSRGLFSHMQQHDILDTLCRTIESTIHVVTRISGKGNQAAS

O=C(CCl)NC1(c2ccc3c(c2)OCCO3)CCCC1
inactive: USP34 -0.146 | USP36 -0.197 | USP38 -0.013 | USP39 0.277 | USP4 -0.0625
